The nature of assay [1]: ATG_ISRE_CIS: Attagene CIS-FACTORIAL HepG2 Assay for human Interferon Regulatory Factor 1 (IRF1) binding to an Interferon-Stimulated Response Element (ISRE) (AID 2282948). The note with it: HepG2 ISRE cis-reporter (Attagene), mRNA transcription readout; actives raise or lower the signal. In short, it runs like this: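 Cell-based cis-reporter assay; HepG2; 24 h exposure; reporter mRNA by RT-PCR plus capillary electrophoresis fluorescence; activity in either direction scored relative to DMSO.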

Assay [2] can be described thus: ATG_M_32_CIS: Attagene CIS-FACTORIAL HepG2 Assay for M32 Transcription Factor (Internal Marker) (AID 2282949).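 Further: background control marker of the multiplexed CIS panel rather than a real target.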 The note with it: HepG2 Attagene cis-factorial M32 reporter, mRNA; actives raise or lower the signal. The method, boiled down: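 Following 24 h chemical exposure of HepG2 cells transiently expressing cis-promoter reporter constructs, reporter transcript levels were determined by RT-PCR with fluorescent labelling and capillary electrophoresis, then fitted bidirectionally against DMSO.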

Assay [3] is described as follows: ATG_M_06_CIS: Attagene CIS-FACTORIAL HepG2 Assay for M06 Transcription Factor (Internal Marker) (AID 2282950). The note with it: HepG2 Attagene CIS-FACTORIAL M06 internal marker reporter; actives raise or lower the signal. The method, boiled down: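 Steps: transfect HepG2 with multiplexed cis-element reporter constructs; dose chemical 24 h; extract RNA with DNase treatment; reverse-transcribe, PCR-amplify, 6-FAM label, HpaI digest; separate fragments by capillary electrophoresis. Activity fitted both directions versus DMSO.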

Assay [4] deals with Hypoxia-inducible factor 1-alpha (Homo sapiens) (UniProt Q16665). Put plainly: ATG_HIF1a_CIS: Attagene CIS-FACTORIAL HepG2 Assay for human Hypoxia Inducible Factor 1 (HIF1A) (AID 2282951). The note with it: HepG2 Attagene cis-factorial HIF1a reporter transcription; actives raise or lower the signal. The method, boiled down: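 Dosed 24 h, transfected HepG2 cells yielded total RNA whose reporter transcripts were RT-PCR-amplified and sized by capillary electrophoresis using fluorescent labelling; DMSO defined baseline, with gain and loss of signal both fitted.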
Hypoxia-inducible factor 1-alpha (Homo sapiens), sequence (Q16665 whole entry, looked up): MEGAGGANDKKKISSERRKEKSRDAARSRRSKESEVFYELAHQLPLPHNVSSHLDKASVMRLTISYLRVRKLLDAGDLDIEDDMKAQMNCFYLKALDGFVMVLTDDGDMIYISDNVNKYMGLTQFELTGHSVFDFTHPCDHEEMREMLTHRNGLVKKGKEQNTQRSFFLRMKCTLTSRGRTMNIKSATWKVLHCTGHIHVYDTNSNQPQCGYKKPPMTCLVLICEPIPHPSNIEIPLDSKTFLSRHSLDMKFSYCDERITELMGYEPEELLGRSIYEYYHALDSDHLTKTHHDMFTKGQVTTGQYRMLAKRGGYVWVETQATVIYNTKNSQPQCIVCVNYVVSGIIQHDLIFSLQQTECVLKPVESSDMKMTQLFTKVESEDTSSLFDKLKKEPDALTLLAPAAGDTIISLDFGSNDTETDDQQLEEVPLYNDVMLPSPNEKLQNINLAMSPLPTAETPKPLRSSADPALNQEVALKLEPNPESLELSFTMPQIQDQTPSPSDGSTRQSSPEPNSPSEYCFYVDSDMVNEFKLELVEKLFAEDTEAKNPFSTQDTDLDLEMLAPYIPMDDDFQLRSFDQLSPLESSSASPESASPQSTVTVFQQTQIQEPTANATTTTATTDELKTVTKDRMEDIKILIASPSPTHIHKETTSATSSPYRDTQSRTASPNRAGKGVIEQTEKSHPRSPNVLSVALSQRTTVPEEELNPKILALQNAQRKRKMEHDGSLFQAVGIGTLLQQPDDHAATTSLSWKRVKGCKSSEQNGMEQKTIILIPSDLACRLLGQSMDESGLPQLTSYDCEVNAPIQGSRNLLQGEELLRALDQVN

Assay [5] deals with Hepatocyte nuclear factor 6 (Homo sapiens) (UniProt Q9UBC0). The assay is described as follows: ATG_HNF6_CIS: Attagene CIS-FACTORIAL HepG2 Assay for human Hepatocyte Nuclear Factor 6 (HNF6) (AID 2282952). The settings on record: HepG2 Attagene cis-factorial HNF6 reporter transcription; actives raise or lower the signal. The method, boiled down:
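HepG2, transient MRTU transfection (cis promoters); 24 h chemical exposure; total RNA → oligo(dT) RT → PCR → 6-FAM labelling → HpaI cut → CE; bidirectional fit vs DMSO.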

Assay [6] has as its target Heat shock factor protein 1 (Homo sapiens) (UniProt Q00613). Put plainly: ATG_HSE_CIS: Attagene CIS-FACTORIAL HepG2 Assay for human Heat Shock Transcription Factor 1 (HSE) (AID 2282953). The note with it: HepG2 HSE cis-reporter, Attagene RNA transcription; actives raise or lower the signal. In short, it runs like this:
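Cells were transfected with cis-element-driven reporter constructs, dosed for 24 h, then total RNA was reverse-transcribed and reporter cDNA amplified, FAM-labelled and digested with HpaI. Fragments were resolved by capillary electrophoresis; gain or loss was fitted against DMSO.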

Assay [7] is described as follows: ATG_MRE_CIS: Attagene CIS-FACTORIAL HepG2 Assay for human Metal Responsive Element (MRE) (AID 2282954). The note with it: HepG2 MRE cis-reporter transcription, Attagene multiplex; actives raise or lower the signal. In short, it runs like this:
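After a 24 h chemical exposure, transiently transfected HepG2 cells yield RNA whose reporter sequences are amplified, FAM-labelled and sized by capillary electrophoresis. Curves are fitted bidirectionally relative to DMSO.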

Assay [8] in a line: ATG_PBREM_CIS: Attagene CIS-FACTORIAL HepG2 Assay for human Phenobarbital-responsive Enhancer Module (PBREM) (AID 2282955). The note with it: HepG2 PBREM cis-reporter, Attagene multiplexed transcription; actives raise or lower the signal. In short, it runs like this:
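Transfected liver-derived HepG2 cells exposed 24 h; PBREM reporter transcript quantified via RT-PCR and capillary electrophoresis, with activity in either direction referenced to DMSO.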

In assay [9] the target is Paired box protein Pax-6 (Homo sapiens) (UniProt P26367). Put plainly: ATG_Pax6_CIS: Attagene CIS-FACTORIAL HepG2 Assay for human Paired Box 6 (PAX6) (AID 2282956). The settings on record: HepG2 CIS-FACTORIAL PAX6 reporter transcription, RNA readout; actives raise or lower the signal. The method, boiled down:
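Multiplexed cis-reporter HepG2 system; 24 h treatment; reporter mRNA read by RT-PCR/CE fluorescence; bidirectional fit vs DMSO.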

A short description of assay [10]: ATG_PXRE_CIS: Attagene CIS-FACTORIAL HepG2 Assay for human Pregnane X Receptor Element (PXRE) (AID 2282957). The note with it: HepG2 Attagene CIS-FACTORIAL PXRE reporter, mRNA; actives raise or lower the signal. The method, boiled down:
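Transfect HepG2 with MRTUs (cis promoter elements); dose chemical, incubate 24 h; isolate RNA, RT with oligo(dT), PCR, 6-FAM label, HpaI cut, CE. Gain/loss fit vs DMSO.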

The source of these data is PubChem BioAssay (EPA / NIEHS).

“And” between values parts separate entries of the source, which are not always exact repeats. Identical values can stand only once. Some compounds were tested as several samples or in several runs, with calls that do not always agree. The source made the active and inactive calls. How the source made its calls: active means hit-call score of the fitted dose curve at least 0.9, where 1 is the maximum; inactive means score below 0.9.

Paired box protein Pax-6 (Homo sapiens), sequence (P26367 whole entry, looked up): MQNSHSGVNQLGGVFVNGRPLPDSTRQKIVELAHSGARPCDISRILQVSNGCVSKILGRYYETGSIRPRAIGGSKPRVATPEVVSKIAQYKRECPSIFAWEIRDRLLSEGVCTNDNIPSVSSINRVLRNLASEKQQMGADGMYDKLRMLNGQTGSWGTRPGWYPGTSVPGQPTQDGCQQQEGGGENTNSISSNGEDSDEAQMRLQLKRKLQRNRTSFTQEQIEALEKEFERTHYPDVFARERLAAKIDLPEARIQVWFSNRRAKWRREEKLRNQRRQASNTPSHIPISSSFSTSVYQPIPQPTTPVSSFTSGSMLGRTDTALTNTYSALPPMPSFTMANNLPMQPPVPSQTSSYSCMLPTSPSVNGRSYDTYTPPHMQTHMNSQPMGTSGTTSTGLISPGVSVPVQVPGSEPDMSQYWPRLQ
Hepatocyte nuclear factor 6 (Homo sapiens), sequence (Q9UBC0 whole entry, looked up): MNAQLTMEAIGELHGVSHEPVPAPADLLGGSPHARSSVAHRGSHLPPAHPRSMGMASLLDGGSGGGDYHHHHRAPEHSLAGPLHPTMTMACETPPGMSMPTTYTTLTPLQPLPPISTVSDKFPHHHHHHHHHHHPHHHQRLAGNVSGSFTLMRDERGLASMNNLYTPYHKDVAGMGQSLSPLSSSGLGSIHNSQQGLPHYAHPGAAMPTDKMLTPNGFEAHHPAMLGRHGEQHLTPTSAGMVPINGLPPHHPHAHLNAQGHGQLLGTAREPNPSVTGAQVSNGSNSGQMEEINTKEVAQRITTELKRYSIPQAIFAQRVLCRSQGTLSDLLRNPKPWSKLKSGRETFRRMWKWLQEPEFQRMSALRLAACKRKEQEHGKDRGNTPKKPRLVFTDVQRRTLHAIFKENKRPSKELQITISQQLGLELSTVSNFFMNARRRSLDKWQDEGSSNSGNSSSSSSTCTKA
Heat shock factor protein 1 (Homo sapiens), sequence (Q00613 whole entry, looked up, the tested form may be a part): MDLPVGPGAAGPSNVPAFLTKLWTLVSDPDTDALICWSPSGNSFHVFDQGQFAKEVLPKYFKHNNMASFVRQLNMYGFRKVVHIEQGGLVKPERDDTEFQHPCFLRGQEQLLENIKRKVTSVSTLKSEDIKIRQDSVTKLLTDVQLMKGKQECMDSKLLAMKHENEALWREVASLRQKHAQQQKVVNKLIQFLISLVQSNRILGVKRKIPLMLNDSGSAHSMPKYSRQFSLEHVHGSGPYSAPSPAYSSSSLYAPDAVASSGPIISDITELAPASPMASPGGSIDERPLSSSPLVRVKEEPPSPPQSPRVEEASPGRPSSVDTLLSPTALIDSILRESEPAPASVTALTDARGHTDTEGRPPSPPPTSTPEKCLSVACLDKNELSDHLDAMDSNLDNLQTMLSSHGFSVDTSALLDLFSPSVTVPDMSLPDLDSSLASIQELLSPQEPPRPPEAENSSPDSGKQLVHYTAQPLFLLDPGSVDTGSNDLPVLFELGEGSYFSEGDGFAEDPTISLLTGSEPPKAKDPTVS

For orientation: AC50 means the concentration at which the activity in the assay is half-maximal. On to `COP(=O)(OC)OC`, for which the outcome in assay [1], in assay [2], in assay [3], in assay [4], in assay [5] and in assay [6] was inactive. Moreover, the compound was classed as inactive in [7], in assay [8] and in assay [9]. Also, the half-maximal activity concentration (AC50) in [10] is 32.7 µM (active).

As for `COC(=O)Cc1ccccc1`, the outcome in assay [1], in assay [2], in [3], in assay [4], in [5] and in assay [6] was inactive. Besides, the call in assay [7], in [8], in [9] and in assay [10] was inactive.

For `COc1cccc(C=O)c1`, the outcome in assay [1], in assay [2], in assay [3], in assay [4], in [5] and in assay [6] was inactive. The compound was classed as inactive in assay [7], in assay [8], in [9] and in assay [10].

`CC1(C)CCC(Cc2ccc(Cl)cc2)C1(O)Cn1cncn1` (configuration not stated): the call in [1], in [2], in assay [3], in [4], in assay [5] and in assay [6] was inactive. The outcome in assay [7] and in assay [9] was inactive. Besides, the values for the AC50 in assay [8] and in [10] were 24.2 µM (active) and 2.43 µM (active), respectively.

For the compound `CC(=O)[O][Hg][c]1ccccc1`, the outcome in assay [1], in assay [2], in [3], in assay [4], in [5] and in [6] was inactive. Also, the outcome in assay [8] and in assay [9] was inactive. Besides, the concentration at half-maximal activity (AC50) in [7] is 5.86 µM (active); in assay [10], 3.71 µM (active).

With `COc1cc2c(cc1OC)[C@@]13CCN4CC5=CCO[C@H]6CC(=O)N2[C@H]1[C@H]6[C@H]5C[C@H]43`, the compound was classed as inactive in assay [1], in [2], in assay [3], in assay [5], in assay [6] and in [7]. Also, the outcome in assay [8] and in assay [9] was inactive. Also, the AC50 is 30.3 µM (active) in assay [4] and 36.6 µM (active) in [10].

Take `C=CCc1ccc(OC)cc1`: the compound was classed as inactive in assay [1], in assay [2], in assay [3], in assay [4], in assay [5] and in assay [6]. The compound was classed as inactive in assay [7], in assay [8] and in assay [9]. The half-maximal activity concentration (AC50) in [10] was 26.6 µM (active).

For the compound `Cc1cc(Cl)ccc1O[C@H](C)C(=O)O`, the compound was called inactive in assay [1], in assay [2], in [3], in assay [4], in [5] and in assay [6]. Also, the call in [7], in [8], in assay [9] and in assay [10] was inactive.

As to `CN(C)N=O`, the compound was called inactive in assay [1], in assay [2], in assay [3], in assay [4], in [5] and in assay [6]. The result in assay [7], in assay [8] and in [9] was inactive. Further, the AC50 in assay [10] was 100 µM (active) and 55.8 µM (active).

For `O=C(O)C(F)(F)C(F)(F)C(F)(F)C(F)(F)C(F)(F)C(F)(F)C(F)(F)C(F)(F)C(F)(F)C(F)(F)F`, the concentration at half-maximal activity (AC50) in assay [1] is 44.5 µM (active) and 20.1 µM (active); in assay [2], 160 µM (active); in [6], 14.9 µM (active); in assay [7] it was 23.2 µM (active) and 15.5 µM (active); in assay [8], 70.8 µM (active); in assay [9], 30.8 µM (active). The concentration at half-maximal activity (AC50) in [10] was 62 µM (active). For the same compound, the call in [2], in assay [5], in assay [6], in [8], in assay [9] and in assay [10] was inactive.

In the case of `O=[N+]([O-])c1ccc(O)c([N+](=O)[O-])c1`, the compound was called inactive in assay [1], in assay [2], in assay [3], in assay [4], in assay [5] and in [6]. In addition, the call in assay [7], in [8], in assay [9] and in [10] was inactive.

For the compound `Cc1ccccc1N`, the compound was called inactive in assay [1], in [2], in assay [3], in assay [4], in assay [5] and in assay [6]. Further, the compound was called inactive in [7], in assay [8], in assay [9] and in [10].

As to `COc1cc(-c2ccc(N)c(OC)c2)ccc1N`, the AC50 was 53.6 µM (active) in assay [1]; 49.7 µM (active) and 57.9 µM (active) in assay [7]; 29.2 µM (active) in assay [8]; 19.9 µM (active) in [9]; 25.2 µM (active) in [10]. The compound was classed as inactive in assay [1], in assay [2], in assay [6], in [8], in [9] and in assay [10].

In the case of `CC1CN1P(=O)(N1CC1C)N1CC1C` (configuration not stated), the compound was called inactive in assay [1], in assay [2], in assay [3], in [4], in assay [5] and in assay [6]. Also, the compound was classed as inactive in assay [7], in [8], in assay [9] and in assay [10].

On to `COC(=O)c1sccc1S(=O)(=O)NC(=O)Nc1nc(C)nc(OC)n1`, for which the outcome in assay [1], in assay [2], in assay [3], in assay [4], in [5] and in assay [6] was inactive. Further, the call in [7], in assay [8], in assay [9] and in [10] was inactive.

Take `O=C1C2(Cl)C3(Cl)C4(Cl)C(Cl)(Cl)C5(Cl)C3(Cl)C1(Cl)C5(Cl)C24Cl` (configuration not stated): the AC50 in [1] was 15.1 µM (active); in assay [6], 16.7 µM (active); in assay [7], 3.57 µM (active) and 16.2 µM (active); in [8], 16 µM (active); in assay [9] it was 15.7 µM (active). Also, the compound was classed as inactive in assay [1], in assay [2], in assay [3], in assay [4], in [6] and in assay [7]. For the same compound, the outcome in assay [8] and in [9] was inactive.

On to `c1ccc(N=NNc2ccccc2)cc1`, for which the compound was classed as inactive in [1], in [2], in assay [3], in [4], in [5] and in [8]. For the same compound, the AC50 in assay [6] was 151 µM (active); in assay [7], 100 µM (active); in [9], 125 µM (active); in [10], 25.8 µM (active).

Turning to `CC(C)OC(=O)Nc1ccccc1`, the compound was called inactive in assay [1], in assay [2], in assay [3], in [4], in assay [5] and in assay [6]. The call in assay [7], in assay [8] and in assay [9] was inactive. For the same compound, the AC50 in [10] is 100 µM (active).

`CCN(CC)C(=O)Cl`: the compound was called inactive in [1], in assay [2], in [3], in assay [4], in [5] and in [6]. The compound was called inactive in assay [7], in assay [8], in [9] and in assay [10].

Regarding `CCOP(=S)(OCC)Oc1ccc(S(C)=O)cc1` (configuration not stated), the call in assay [1], in [2], in [3], in assay [4], in assay [5] and in assay [6] was inactive. The result in assay [7], in assay [8] and in assay [9] was inactive. The AC50 in [10] was 15.9 µM (active).
